Assay results published in the supplement of paper PMC13380429.

Assays:
[1] = test system: Vero E6 infected with SARS-CoV-2; assay: morphology score (similarity to uninfected cells); higher = more like uninfected cells; conditions: 24 h
[2] = test system: Vero E6 infected with SARS-CoV-2; assay: SARS-CoV-2 infection rate relative to infected DMSO; higher = more infection, active = 60 or less; conditions: 24 h

SMILES: O=C(/C=C/c1ccc(O)cc1)c1ccc(O)cc1O [isoliquiritigenin] (10 µM)
- morphology score [1]: 0.403
- SARS-CoV-2 infection rate [2]: 103% (inactive)

SMILES: CCCc1c(OCCCOc2ccc(OCC(=O)O)cc2)ccc(C(C)=O)c1O (10 µM)
- morphology score [1]: 0.0635
- SARS-CoV-2 infection rate [2]: 106% (inactive)

SMILES: CCOC(=O)c1c(C)[nH]c2ccc3c(c12)CN1CCc2cc(OC)ccc2C1O3 (configuration not stated) (10 µM)
- morphology score [1]: 0.729
- SARS-CoV-2 infection rate [2]: 28.5% (active)

SMILES: CN1CCN(c2c(F)cc3c(=O)c(C(=O)O)cn4c3c2SCC4)CC1 [rufloxacin] (10 µM)
- morphology score [1]: 0.0805
- SARS-CoV-2 infection rate [2]: 103% (inactive)

SMILES: COc1cc(C(=O)OCCCN2CCCN(CCCOC(=O)c3cc(OC)c(OC)c(OC)c3)CC2)cc(OC)c1OC [dilazep] (0.833333 µM)
- morphology score [1]: -0.00497
- SARS-CoV-2 infection rate [2]: 106% (inactive)

SMILES: C[C@@H](C1=C(CCN(C)C)Cc2ccccc21)c1ccccn1 (racemic) [dimetindene] (10 µM)
- morphology score [1]: 0.121
- SARS-CoV-2 infection rate [2]: 94.8% (inactive)
